# In the library only some 3.3% were active in any assay of this set; here they are far more common.
# AmpC detergent = blocks E. coli AmpC beta-lactamase in detergent assay; AID 485294; hit rate 0.041% among 370,000; Potency, µM (series often up to 114 µM), for the others: top-dose activity change, negative = inhibition, actives largely listed as inhibitors; AmpC hydrolysis of nitrocefin, absorbance 480 nm, 0.01% Triton; P00811;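 also: 0% = no-compound wells and -100% = no-enzyme wells; nearly all actives have a fitted effect of over 25% in size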
# Target sequence (P00811 whole entry, looked up): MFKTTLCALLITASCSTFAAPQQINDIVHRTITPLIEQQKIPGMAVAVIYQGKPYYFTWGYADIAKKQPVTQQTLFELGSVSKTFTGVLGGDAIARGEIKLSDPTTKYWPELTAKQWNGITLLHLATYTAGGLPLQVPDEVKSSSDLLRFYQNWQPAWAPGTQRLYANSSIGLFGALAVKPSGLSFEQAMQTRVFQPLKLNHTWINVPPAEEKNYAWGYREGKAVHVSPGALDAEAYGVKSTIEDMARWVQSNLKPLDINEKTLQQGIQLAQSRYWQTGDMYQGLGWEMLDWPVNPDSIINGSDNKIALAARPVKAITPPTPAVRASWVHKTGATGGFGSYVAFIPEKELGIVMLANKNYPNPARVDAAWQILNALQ
#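 20 mM phosphate pH 7.0 + 0.01% (detergent screen) or 0.0001% Triton X-100; 5.3 nM AmpC reagent; cpd preinc 15 min RT; nitrocefin (800 uM stock) to start; A480 q20 s × 4 min; Activity was normalised to no-enzyme and no-compound control wells.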
# RE007 growth inh = less growth of the S. pombe RE007 Vpr strain; S. pombe RE007 Vpr strain, BacTiter-Glo ATP luminescence, 24 h; Potency, µM (highest dose often 92.2 µM), for the others: top-dose activity change, negative = less growth, most hits filed as inhibitors; hit rate 0.21% among 360,000; active = well fitted falling curve with a large enough effect; inconclusive = small, poorly fitted or top-dose-only effect; inactive = no such curve, though single readings can be large or run the other way; also: % is scaled to controls: 0 for no effect and ±100 for the full control effect; nearly all actives have a fitted effect of over 50% in size
#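 Fission yeast RE007 carrying one integrated HIV-1 vpr copy, seeded at OD 0.01 in PMG+AL medium with 23 nL pinned compound. Grown 24 h at 30 degrees; viability read by BacTiter-Glo luminescence after 5 min.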
# Sm TGR inh = blocks Schistosoma mansoni thioredoxin glutathione reductase; purified TGR, DTNB reduction, TNB absorbance 405 nm; Potency, µM (titrated, usually from 114 µM), inactives show at the top dose activity change, negative = inhibition, most hits filed as inhibitors; hit rate 3% among 360,000; AID 485364; also: % is scaled to controls: 0 for no effect and ±100 for the full control effect; nearly all actives have a fitted effect of over 60% in size
#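 TGR 20 nM + NADPH 100 uM (dispensed conc.), cpd preinc 15 min RT; start with NADPH (500 uM addition) then DTNB (15 mM addition). Kinetic TNB absorbance, 405 nm filter. Four-parameter Hill fit across titration.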
# TbPYK inhibitor = T. brucei pyruvate kinase inhibition. Q57TT1. Potency, µM (top dose mostly 76.8 µM), inactives show top-dose activity, negative = inhibition, hits mostly inhibitors. TbPYK enzyme, Kinase-Glo Plus ATP luminescence, 45 min. hit rate 0.12% among 410,000; also: % is scaled to controls: 0 for no effect and ±100 for the full control effect; nearly all actives have a fitted effect of over 50% in size
#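 Luminescence from Kinase-Glo Plus, added after a 45-minute room-temperature reaction, served as the end-point read-out. The enzyme and substrate were preincubated with compound before ADP (130 uM final) initiated turnover. Concentration-effect curves came from normalized qHTS data.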
# SARS PLP yeast = SARS-CoV PLP inhibition in yeast; S. cerevisiae expressing SARS-CoV PLpro, growth rescue; Potency, µM (titrated, usually from 32.9 µM), for inactives: at the top dose activity, positive = growth rescue, hits mostly activators; hit rate 0.19% among 330,000; AID 485353; calls by dose curve; also: 0% is about no effect; nearly all actives have a fitted effect of over 55% in size
# AmpC no deterg = AmpC beta-lactamase inhibition without detergent | AmpC nitrocefin hydrolysis, absorbance 480 nm, 0.0001% Triton | P00811 | hit rate 0.52% among 330,000 | Potency, µM (doses to about 57.1 µM), inactives show top-dose activity change, negative = inhibition, usual class: inhibitors;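 also: plate controls were no compound for no effect and no enzyme for full effect; nearly all actives have a fitted effect of over 20% in size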
#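 20 mM phosphate pH 7.0 + 0.01% (detergent screen) or 0.0001% Triton X-100; 5.3 nM AmpC reagent; cpd preinc 15 min RT; nitrocefin (800 uM stock) to start; A480 q20 s × 4 min; Activity was normalised to no-enzyme and no-compound control wells.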
# * marks the source's active call; other numbers are inactive results; ? = inconclusive; . = no result given; [ ] = remark or other dose. Unless noted, calls follow the shape of the dose curve; as a rule, active = well fitted curve in the direction sought with a large enough effect; inconclusive = small, poorly fitted or top-dose-only effect, or another doubt; inactive = no such curve, though single readings can be large; an effect the other way counts as inactive or inconclusive. Potency is read from the fitted curve at half-maximal effect.
SMILES,AmpC detergent,RE007 growth inh,Sm TGR inh,TbPYK inhibitor,SARS PLP yeast,AmpC no deterg
CC1CCN(c2ccc(-c3cccc(NS(=O)(=O)c4cccs4)c3)nn2)CC1,-1.8%,.,-6.6%,-4.9%,.,.
CC(C)(Cc1c[nH]c2ccccc12)NCC(O)COc1ccccc1C#N (stereo not given),.,.,.,-7.9%,.,.
CCOC(=O)C1CCN(c2cc3c(cc2NC(=O)c2ccc(Cl)cc2)n(C)c(=O)n3C)CC1,3.7%,.,-3.3%,1.7%,.,.
Cc1cccc(CS(=O)(=O)Cc2ccc(C(=O)N3CCC4(CC3)OCCO4)o2)c1,2.1%,1.1%,?,3.6%,6.2%,25.8%
Cc1ccc(C(=O)NCC(c2ccco2)S(=O)(=O)c2cccs2)cc1C (stereo not given),-2.2%,.,?,3.3%,.,.
COC(=O)C1=C(C)NC(=O)NC1c1ccc(-c2ccccc2Cl)o1 (stereo not given),-10.3%,8.2%,25.1µM*,-3.4%,-2.6%,-24.7%
COc1cccc(N2C(=O)NC(=O)/C(=C/c3ccc([N+](=O)[O-])s3)C2=O)c1,-4.1%,?,7.94µM*,?,-2.5%,-37.9%
Cc1c(N2C(=O)/C(=C\C3CC=CCC3)SC2=S)c(=O)n(-c2ccccc2)n1C (stereo not given),-1.2%,47.4%,28.2µM*,-8.8%,-1.5%,-19.4%
Cc1ccc(-c2cc(C(=O)OCC(=O)N(C)C3CCS(=O)(=O)C3)c3ccccc3n2)o1 (stereo not given),0.1%,6.5%,14.1µM*,-29.3%,0.4%,103.5%
COc1ccc(N2C(=O)CSC2c2ccc(F)cc2)cc1 (stereo not given),-1.0%,3.9%,-3.8%,-3.8%,-1.3%,3.4%
CCOc1ccc(NC(=S)Nc2ccc3nsnc3c2)cc1,-11.6%,-28.4%,?,0.7%,-17.7%,-27.0%
CC(CNC(=O)c1ccc(Cn2c(SCc3ccccc3)nc3cccnc32)cc1)c1ccccc1 (stereo not given),14.7%,.,4.2%,2.8%,.,.
CCOc1ccc(C2CC(c3cccc(OC)c3)n3nc(N)nc3N2)cc1 (stereo not given),?,4.4%,3.1%,-0.4%,-1.5%,4.47µM*
Cc1oc(-c2ccc(Cl)cc2)nc1CS(=O)CC(=O)NCCc1ccccc1 (stereo not given),18.1%,.,22.4µM*,6.0%[15.4 µM],.,.
O=C1C=Cc2ccccc2C1=O,-0.3%,.,11.2µM*,.,?,?
O=C(CSc1nc2ccccc2c(=O)n1CCC(=O)NC1CCCCC1)Nc1ccccc1Cl,-5.2%,.,4.5%,-1.8%,.,.
COc1ccc(-c2cc(N)n(S(=O)(=O)c3c(F)c(F)c(F)c(F)c3F)n2)cc1OC,?,14.8%,2.51µM*,-6.9%,-22.8%,-25.1%
COc1ccccc1N1C(=O)NC(=O)/C(=C/c2ccc3c4c(cccc24)CC3)C1=O,-17.4%,-10.6%,31.6µM*,?,0.4%,-15.1%
Oc1ccccc1C(Nc1nccs1)c1ccc2cccnc2c1O (stereo not given),-8.0%,3.4%,1.26µM*,1.9%,-6.7%,-58.0%
CC(=O)N1CCc2cc(Br)cc(S(=O)(=O)CCC(=O)NCc3ccc(F)cc3)c21,6.5%,.,2.3%,-2.0%,.,.
CN(CC(=O)Nc1ccc(N2CCOCC2)cc1)C(=O)CCNC(=O)c1ccccc1Cl,-9.5%,1.6%,-12.2%,-1.0%,2.3%,-14.7%
CCCOc1ccc(CNC(=O)CCCn2nc(C)c3sc4ccccc4c3c2=O)cc1,3.2%,.,39.1%,1.3%,.,.
Cc1ccc(CN(Cc2cc3cc4c(cc3[nH]c2=O)OCCO4)Cc2nnnn2Cc2ccco2)cc1,4.7%,0.1%,11.2µM*,-10.7%,2.8%,-16.0%
CC(NC(=O)COC(=O)/C=C/c1ccco1)c1ccccc1 (stereo not given),-7.0%,11.1%,28.2µM*,-11.9%,-2.5%,-22.2%
O=c1oc2c(O)c(O)cc3c(=O)oc4c(O)c(O)cc1c4c23,?,5.0%,-28.1%,-11.5%,1.41µM*,-35.8%
SMILES,AmpC detergent,RE007 growth inh,Sm TGR inh,TbPYK inhibitor,SARS PLP yeast,AmpC no deterg
c1ccc(-c2noc(-c3cccnc3NCc3ccco3)n2)cc1,7.0%,.,3.4%,-6.7%,.,.
CCOc1cccc(/C=N/N=C/c2cccc(OCC)c2O)c1O,-3.0%,-8.3%,-2.0%,-3.0%,-0.8%,-5.3%
CC1(C)O[C@@H]2[C@H](O1)[C@@H](COS(=O)(=O)O)O[C@H]2n1c(=S)[nH]c2c(=O)[nH]c(N)nc21,-10.5%,0.2%,11.5%,35.5µM*,-1.0%,-8.8%
CCOC(=O)C(C)Oc1cccc2c(=O)n(CC(=O)Nc3ccc(OCC)cc3)ccc12 (stereo not given),?,-2.1%,-2.7%,-1.0%,-2.6%,-4.5%
O=C1CC(c2ccc3c(c2)OCCO3)Oc2ccc([N+](=O)[O-])cc21 (stereo not given),-0.7%,-7.4%,89.1µM*,-4.1%,0.0%,-23.3%
CCN(c1cccc(C)c1)S(=O)(=O)c1nnc(NC(=O)c2cccs2)s1,0.7%,.,9.7%,-5.3%,.,.
O=C(Nc1ccc(Cl)cc1)c1ccc2c(c1)N(Cc1ccccc1)CCS2,6.0%,.,3.1%,5.9%,.,.
CCOC(=O)C1=C(C)NC(=O)NC1c1ccc(-c2ccc(Cl)cc2)o1 (stereo not given),-7.5%,4.6%,.,3.2%,0.0%,-24.0%
CCOC(=O)[C@H]1[C@H]2COc3ccc(Cl)cc3[C@@H]2N2C(=O)CN(Cc3ccco3)C(=O)[C@@]12C,0.6%,17.1%,15.8µM*,0.8%,-8.6%,97.7%
O=[N+]([O-])/C(C(Cl)=C(Cl)Cl)=C1\Nc2ccccc2O1,-4.2%,-10.8%,14.1µM*,-1.3%,0.8%,-29.6%
C/C=C\C=C/C(=O)Nc1cccc(C2=NOC3(C2)C[C@@H](C(N)=O)N(C(=O)c2ccccc2)C3)c1 (stereo not given in full),-0.6%,.,3.16µM*,.,0.8%,93.1%
COc1ccc(C(=O)Nc2ccc(N3CCN(C)CC3)cc2)cc1[N+](=O)[O-],-11.1%,-3.7%,8.4%,4.6%,0.2%,-7.5%
COc1ccc(N2C(=O)NC(=O)/C(=C\c3ccc([N+](=O)[O-])s3)C2=O)cc1,1.2%,-26.6%,7.94µM*,?,-4.8%,-53.8%
O=S1(=O)CC(O)C(NCc2ccco2)C1 (stereo not given),-2.5%,-3.4%,-4.8%,0.0%,-4.1%,-17.6%
CCc1ccc(NC(=O)c2nc(S(=O)(=O)Cc3ccccc3)ncc2Cl)cc1,-10.7%,.,6.31µM*,.,-44.2%,-28.1%
COc1cccc(C(=O)N(Cc2ccco2)c2c(N)n(Cc3ccccc3)c(=O)[nH]c2=O)c1,-3.8%,-7.7%,44.7µM*,-1.1%,3.4%,-12.2%
O=[N+]([O-])c1c(Nc2ccccc2O)ccc2nonc12,?,0.4%,4.6%,3.5%,-7.1%,-29.9%
Cc1ccc(-c2nnc(Nc3cccc(O)c3)c3ccccc23)cc1S(=O)(=O)N1CCCCC1,-9.8%,.,-19.4%,0.0%,.,.
Cc1c(N=NC2=C(O)CC(C)(C)CC2=O)c(=O)n(-c2ccccc2)n1C,?,-3.4%,12.6µM*,-11.7%,0.3%,-28.9%

# Source: PubChem (National Center for Advancing Translational Sciences (NCATS))
